# Measured values as given in PubChem BioAssay (NCI).
# The panel holds about 83,000 compounds, 20% with a hit somewhere; the sample as a whole holds those more often.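 Values shown are percent growth following 48 h exposure of cells in 96-well plates to a single concentration of compound; below 10 was considered active.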 Values without a mark were called inactive. Active and inactive are the calls of the source.
# Key:
# Test in all cases: NCI-60 one-dose screen, 48 h (100 = growth as untreated, 0 = no growth, -100 = all killed)
# Details in all cases: 10 µM unless noted
# [1] = system: EKVX NSCLC
# [2] = system: SN12C renal
# [3] = system: UO-31 renal
# [4] = system: TK-10 renal
# [5] = system: ACHN renal
# [6] = system: CAKI-1 renal
# [7] = system: A498 renal
# [8] = system: CCRF-CEM leukemia
# [9] = system: MOLT-4 leukemia
# [10] = system: SR leukemia
Compound,growth [1],growth [2],growth [3],growth [4],growth [5],growth [6],growth [7],growth [8],growth [9],growth [10]
O=c1[nH]c2ccc(Cl)cc2cc1CSc1ccccc1Nc1nccc(-c2ccc(Cl)cc2)n1,80.5%,87.1%,81.2%,128%,95.7%,82.5%,88.1%,90.6%,60.9%,77.2%
O=C1Nc2ccccc2Oc2ccc(S(=O)(=O)CC3CO3)cc21 (stereo not drawn),75.2%,71.5%,65.9%,91.6%,46.4%,44.1%,102%,25.7%,42.8%,0.309% (active)
Cc1nc(-c2cc3ccccc3oc2=O)ccc1C(=O)/C=C/c1ccc(Cl)c(Cl)c1,92.1%,99.8%,89.4%,117%,93.1%,95.7%,93.8%,104%,102%,94.9%
O=C1C2=C(C(=O)c3c(O)cccc31)C(c1ccco1)c1sc(=O)[nH]c1S2 (stereo not drawn),83.4%,-73.6% (active),25.1%,146%,39.6%,70.4%,17.1%,13%,0.849% (active),15.8%
N[C@@H](Cc1cn(-c2ccnc3ccccc23)nn1)C(=O)O,98.5%,93.2%,88.2%,101%,96.1%,97.3%,110%,103%,107%,95.1%
C/C(=N/NC(N)=S)c1ccc(Nc2nc(SCC(C)C)nc(-c3ccc(F)cc3)c2C#N)cc1,-0.0417% (active),12.7%,0.28% (active),8.09% (active),12.5%,-9.45% (active),15.9%,51.7%,44.4%,42.8%
COc1ccc2[nH]cc(-c3cc(N)n4nc(-c5c[nH]c6ccc(OC)cc56)cc4n3)c2c1,80.1%,-64% (active),-22.8% (active),16.5%,-31.9% (active),-52.1% (active),83.1%,0.363% (active),-2.24% (active),-23.6% (active)
Cc1ccc(-c2nc(C(Cl)Cl)nc3cc(-c4ccccc4)nn23)cc1,-0.218% (active),51.4%,45.3%,23.7%,-59.8% (active),-22.9% (active),-31.3% (active),37.8%,10.4%,1.15% (active)
CC1=C(C)C(=O)C(Nc2cccc(C(F)(F)F)c2)=C(Cl)C1=O,49.4%,87.6%,77.3%,184%,-37.7% (active),92.7%,55.2%,5.9% (active),23.5%,25%
COc1ccc(NC2=C(Cl)C(=O)C(C)=C(C)C2=O)cc1OC,74.3%,88.9%,90.3%,170%,91.4%,89.4%,93.2%,15.3%,40.1%,84.5%
CCOc1ccc([C@H]2C(C(=O)c3ccc(Cl)cc3)C3(N[C@@H]2c2ccccc2)C(=O)Nc2ccc(Br)cc23)cc1 (stereo partly drawn),33.6%,6.51% (active),32.7%,53.4%,10.7%,31.8%,46.7%,34.9%,2.38% (active),-24% (active)
N#Cc1c(-c2ccc(Cl)cc2)nc(SCc2ccc(F)cc2)nc1N1CCNCC1,73.7%,52.2%,51.3%,92.7%,36%,49.8%,65%,37%,7.99% (active),-48.5% (active)
Cc1ccccc1NC(=O)/C=C/c1ccc(OCCOc2ccc3c(C)cc(=O)oc3c2)cc1,107%,91.5%,99.6%,132%,89.4%,95.1%,81.3%,95.7%,93.2%,61.3%
C[C@@H]1CN(c2ccc3ncc(C#Cc4cncc(C(=O)Nc5ccc(CN6CCN(C)CC6)c(C(F)(F)F)c5)c4)n3n2)C[C@H](C)O1,-18.9% (active),-26.7% (active),-87.9% (active),-91.1% (active),-94% (active),-94.1% (active),-90.4% (active),3.83% (active),1.65% (active),-24.3% (active)
CCOc1ccc2nc(NC(=O)c3ccc(C(F)(F)F)cc3)sc2c1,102%,101%,104%,95.4%,110%,98.1%,95.7%,92.1%,103%,89.5%
CCCC(=O)NC(c1cccnc1)c1cc(C)c2cccnc2c1O (stereo not drawn),31.5%,45.7%,26.6%,45.5%,20.2%,28%,63.1%,20.7%,18.8%,22.3%
O=[N+]([O-])c1ccc(O)c2ncccc12,26.2%,42.1%,31.4%,55.6%,23.7%,30.5%,55.7%,17.7%,19.9%,14.6%
N=C1CC(=O)NN1C(=O)CSc1nc2sc3c(c2c(=O)n1-c1ccc(Cl)cc1)CCCC3,97.8%,93.5%,70.1%,150%,94%,87.4%,91.3%,103%,103%,94%
Cc1cc(=O)oc2cc(OCCCOc3ccc(/C=C/C(=O)Nc4ccc(Cl)cc4)cc3)ccc12,98.5%,84.4%,61.5%,118%,45.3%,59.6%,57.7%,–,87.3%,37.7%
O=C1[C@H]2Cc3c([nH]c4ccccc34)[C@@H](c3ccc(Br)cc3)N2C(=O)CN1C1CCN(Cc2ccccc2)CC1,35.5%,12.9%,38.5%,64.3%,30.6%,44.9%,61%,15.5%,12.7%,-10.6% (active)
COc1ccc(/C=N/Nc2ccnc3cc(Cl)ccc23)cc1Cl,12.2%,-70.8% (active),-90% (active),-81.6% (active),-99.8% (active),-83.5% (active),36.7%,–,-25.3% (active),-9.69% (active)
CCOC(=O)c1sc(N)c(C(=O)OCC)c1C,25.9%,54.9%,31.3%,41.1%,52.9%,39.1%,13.4%,42%,26.5%,47.2%
NC(=O)c1c(NC(=O)c2ccc(C3CCCCC3)cc2)sc2c1CCC(=O)C2,14.2%,23.7%,11.6%,16.7%,4.68% (active),-2.11% (active),67.6%,9.82% (active),11.3%,5.25% (active)
O=c1[nH]c2ccccc2cc1CSc1ccccc1Nc1nccc(-c2ccc(C(F)(F)F)cc2)n1,64.7%,70.3%,72.3%,112%,48%,64.4%,85.5%,87.4%,63.5%,53.7%
NS(=O)(=O)c1ccc(Nc2nc(SCC(=O)c3ccc(Cl)cc3)nc3ccccc23)cc1,90.6%,88.1%,82.3%,153%,89%,74.5%,74.8%,92.4%,91.3%,79.6%
O=C(NNc1nc2cc(F)ccc2n2c(CN3CC4(COC4)C3)ccc12)c1cnccn1,17.6%,22.4%,13.7%,38.9%,13.7%,19.3%,-6.2% (active),4.02% (active),6.4% (active),0.659% (active)
CCCCN1C(=O)/C(=c2\sc3n(c2=O)C2C(NN=3)N(CC)C(=O)N2CC)c2cc(Cl)ccc21 (stereo not drawn),80.7%,82%,63%,132%,64.5%,50.7%,27.6%,72.2%,74.5%,14.1%
